Laboratory results: PubChem BioAssay (NCI)
Where “and” joins values, the source holds several entries; their conditions need not be identical. Equal values may be shown once. This is part of a sample that, as a whole, favours compounds with a hit. Of some 79,000 tested, about 15% had one in any assay. No stated cut-off is given here; in the data, active means growth inhibition above about 70%; inactive means the rest.

Key:
[1] = NCI Yeast Anticancer Drug Screen. Data for the rad50 strain (AID 155);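 further: 0% = growth of vehicle-only cultures of the same strain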; settings: S. cerevisiae rad50 strain growth inhibition, active compounds read high; at 50.0 µM unless noted
Summary of the method: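 Compounds were tested on a yeast strain with an engineered DNA damage repair alteration; the reported value is growth inhibition normalised to vehicle treatment.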

[2] = NCI Yeast Anticancer Drug Screen. Data for the mec2-1 strain (AID 157); settings: S. cerevisiae mec2-1 strain, active compounds read high; at 50.0 µM unless noted
Summary of the method: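 Mutant yeast (mec2-1) grown with compound; growth inhibition relative to vehicle control reported.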

[3] = NCI Yeast Anticancer Drug Screen. Data for the sgs1 mgt1 strain (AID 161);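 further: 0% = growth of cultures given vehicle only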; settings: S. cerevisiae sgs1 mgt1 strain, active compounds read high; at 50.0 µM unless noted
Summary of the method: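 Compounds are added to genetically altered yeast, and growth is compared with cultures given vehicle alone to give percent inhibition.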

[4] = NCI Yeast Anticancer Drug Screen. Data for the cln2 rad14 strain (AID 165);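 further: 0% = growth equal to vehicle treated cultures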; settings: S. cerevisiae cln2 rad14 strain, active compounds read high; at 50.0 µM unless noted
Summary of the method: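 Readout is yeast growth inhibition versus vehicle-treated controls, using a strain with cln2 and rad14 alterations exposed to compound.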

[5] = NCI Yeast Anticancer Drug Screen. Data for the bub3 strain (AID 167); settings: S. cerevisiae bub3 mutant strain, active compounds read high; at 50.0 µM unless noted
Summary of the method: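 Growth of a checkpoint-deficient yeast mutant is measured after compound exposure. Values represent inhibition relative to vehicle.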

[6] = NCI Yeast Anticancer Drug Screen. Data for the mlh1 rad18 strain (AID 175); settings: S. cerevisiae mlh1 rad18 strain growth inhibition, active compounds read high; at 50.0 µM unless noted
Summary of the method: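 Genetically defined yeast (DNA repair-deficient) exposed to compounds; growth inhibition determined relative to vehicle.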

Measured: growth inhibition

CC1=C(C)CC2(CCCCC2=O)S(=O)C1 (centres undefined)
inactive: [1] -34.8% | [2] -28.8% | [3] -9.85% | [4] 11.1% | [5] 15.8% | [6] 2.55%

O=c1cc(CBr)c2ccc(O)cc2o1
inactive: [1] -34.1% | [2] 2.55% | [3] -23.8% | [4] 8.3% | [5] -18.2% | [6] -44.5%

CC1Sc2ccccc2-c2[nH]c3ccccc3c21 (centres undefined)
inactive: [1] 32.8% | [2] 49% | [3] 16% | [4] 5% | [5] 31.7% | [6] 66.1%

C=CCC(C)(O)CCC(C)(O)CC=C (centres undefined)
inactive: [1] -1.95% | [2] -14.6% | [3] -8.3% | [4] 1.2% | [5] 0.95% | [6] 8.2%

CC(=O)Oc1ccc(Cc2ccccc2)cc1
inactive: [1] 47% | [2] 33.5% | [3] 48.2% | [4] -49.2% | [5] 32.9% | [6] 49.1%

CCCSCCC(NC(=O)c1ccccc1)C(=O)O (centres undefined)
inactive: [1] -14.6% | [2] -10% | [3] -10.1% | [4] -12.9% | [5] -15.2% | [6] -26.4%

C=C1CC(COc2ccc3c(C)c(C)c(=O)oc3c2C)(c2ccccc2)OC1=O (centres undefined)
inactive: [1] 8.85% | [2] -3.75% | [3] 23.9% | [4] 4.85% | [5] 6.7% | [6] 21.4%

CCCCCCCCCCCCCCCCCC(=O)N/N=C\c1c(O)ccc2ccccc12
inactive: [1] 21.4% | [2] 11.7% | [3] 4.85% | [4] 2.15% | [5] -10.1% | [6] 20.2%

COc1cccc2c1OC1(N3CCOCC3)CCCCC1C2C[N+](=O)[O-] (centres undefined)
inactive: [1] 6.8% | [2] -14% | [3] 12.3% | [4] 3.35% | [5] -7.9% | [6] -11.1%

Cc1c(Cl)cccc1C(=O)O
inactive: [1] -3.15% | [2] 10.7% | [3] 3.65% | [4] -3.15% | [5] -10% | [6] 27.6%

Cc1ccc(N(C)S(=O)(=O)c2ccccc2)cc1
inactive: [1] 11.4% | [2] -31.3% | [3] 15.4% | [4] 4.25% | [5] 22.6% | [6] 4.55%

CSc1ccc(NC(=O)Nc2cc(C)ccc2N=Nc2ccc(C)cc2)cc1
inactive: [1] -1.5% | [2] -2.35% | [3] -4.95% | [4] -9.3% | [5] -4.75% | [6] 17.5%

C#CC(O)C1OC(C)(C)OC1C1COC(C)(C)O1 (centres undefined)
inactive: [1] 4.15% | [2] 6.5% | [3] 13.2% | [4] -4.4% | [5] -3.6% | [6] -5.65%

c1cc(-c2ncc[nH]2)ccn1
inactive: [1] -6.9% | [2] -12.2% | [3] -4.25% | [4] -4.05% | [5] 6.1% | [6] -8.2%

CC(=O)OCC1OC(n2c3c(c(-c4cccc5ccccc45)c(C#N)c2=S)CCCC3)C(OC(C)=O)C(OC(C)=O)C1OC(C)=O (centres undefined)
inactive: [1] -1.25% | [2] -5.3% | [3] 14% | [4] 6.15% | [5] -5.8% | [6] 12.7%

NC(=O)CSCC(N)=O
inactive: [1] 0.75% | [2] -13.9% | [3] 3.45% | [4] 6.05% | [5] -2.75% | [6] 22%

S=c1nc[nH]c2c1ncn2Cc1ccco1
inactive: [1] 5.85% | [2] -12.9% | [3] -11.3% | [4] 0.55% | [5] -46.2% | [6] 5%

CNc1nc(=O)[nH]c(C)c1[N+](=O)[O-]
inactive: [1] 19.9% | [2] 4.45% | [3] -6.9% | [4] -60.8% | [5] -4% | [6] 12.6%

Cc1ccccc1S(N)(=O)=O
inactive: [1] -17.7% | [2] -28.1% | [3] -22.6% | [4] -42.2% | [5] -6.95% | [6] 3.25%

[N-]=[N+]=CC(=O)C1OC12C1CC3CC(C1)CC2C3 (centres undefined)
inactive: [1] -9.2% | [2] -5.85% | [3] 2.45% | [4] -6.25% | [5] 5.2% | [6] 4.55%

CC(=O)C[n+]1ccccc1
inactive: [1] -9.85% | [2] -9% | [3] -1.75% | [4] 3.75% | [5] 15.6% | [6] 14.2%

C=C[C@@]1(C)C=C2CC[C@@H]3[C@](C)(CCC[C@@]3(C)C(=O)O)[C@H]2CC1
inactive: [1] 67.5% | [2] 37.8% | [3] 31.3% | [4] 52.1% | [5] 35.1% | [6] 55.2%

CN(C)Cc1cc(-c2c(Cl)cccc2Cl)no1
inactive: [1] -18.8% | [2] -10.5% | [3] -10.4% | [4] 4% | [5] 7.1% | [6] -13.6%

CC1C(c2ccccc2)OCCN1C(N)=S (centres undefined)
inactive: [1] 21.9% | [2] 1% | [3] 52.4% | [4] 17.9% | [5] 24.1% | [6] 23.3%

CCCC(c1ccc(N(C)C)cc1)c1ccc(N(C)C)cc1
inactive: [1] -5% | [2] -22% | [3] -2.75% | [4] 16.6% | [5] 29.3% | [6] -30%

O=C(O)c1ccccc1C(=O)Nc1ccc(S(=O)(=O)Nc2nccs2)cc1
inactive: [1] -22.6% and -6.05% | [2] -15.9% and 9.8% | [3] -17.1% and 19.8% | [4] -4.7% and -20% | [5] -2.35% and -4.15% | [6] -18.5% and 25.6%

Nc1nc(Cl)c(N)c(NCC2(CO)CC(Cc3ccccc3)C2)n1 (centres undefined)
inactive: [1] 26.4% | [2] -35.4% | [3] 18.9% | [4] 7.6% | [5] 31% | [6] 15.1%

COc1ccc2c(c1)[n+](=O)c(C(=O)C/C(=N/NC(=O)C[N+](C)(C)C)C(=O)Nc1cccc(C)c1C)c(C)n2O
inactive: [1] -23.6% | [2] -2.25% | [3] -41% | [4] -5.5% | [5] 22.9% | [6] -13.9%

CC1(C)CC[C@]2(C(=O)O)CC[C@]3(C)C(=CC[C@@H]4[C@@]5(C)CC[C@H](O)C(C)(C)[C@@H]5CC[C@]43C)[C@@H]2C1
inactive: [1] -3.7% | [2] 4.4% | [3] -7.5% | [4] 13.2% | [5] 0.1% | [6] -3.9%

Cc1ccc(C(N)=O)cc1N=NN(C)C
inactive: [1] -25.8% | [2] -39.4% | [3] -56.9% | [4] 1.55% | [5] -16.6% | [6] -24.4%

CCCCCC(=O)NNC(=O)CCCCC
inactive: [1] 7.35% | [2] 13.8% | [3] 7.2% | [4] -4.95% | [5] -21.8% | [6] 15.1%

O=C(O)C1(O)CCCCC1
inactive: [1] -4.85% and 6.9% | [2] -2.45% and 9% | [3] -7.35% and -1.65% | [4] -21.2% and 16.4% | [5] -7.2% and 19.6% | [6] 6.65% and -7.05%

C=CCSC(=S)Nc1nc2ccc([N+](=O)[O-])cc2s1
inactive: [1] -4.1% | [2] 8.9% | [3] 7.45% | [4] 7.8% | [5] -10.8% | [6] -5.9%

COC(=O)CN(CC(=O)NCCCBr)C1CCCCC1N(CC(=O)OC)CC(=O)OC (centres undefined)
inactive: [1] -23.9% | [2] -17.1% | [3] 10.2% | [4] -23% | [5] -26.9% | [6] -22.7%

CC(Br)C(=O)NC(CC(N)=O)C(=O)O (centres undefined)
inactive: [1] 1.8% and -8.25% | [2] -15.6% and -16.1% | [3] -9.15% | [4] 4.2% | [5] -14.7% | [6] 23% and -17.1%

CCCCCC=C(c1cc(Cl)c(OC)c(C(N)=O)c1)c1cc(Cl)c(OC)c(C(N)=O)c1
inactive: [1] -20.1% | [2] -9.35% | [3] -12.4% | [4] -92.9% | [5] 5.5% | [6] -13.9%

COC(=O)CCSCc1ccccc1
inactive: [1] 2.65% | [2] 2.55% | [3] -1.6% | [4] -10% | [5] 4.8% | [6] 3.55%

O=C(Cc1nc2ccccc2o1)C(=O)Nc1cccc(Cl)c1
inactive: [1] -4.25% | [2] 0.9% | [3] -1.95% | [4] -42.2% | [5] 3.65% | [6] 19.1%

O=C1/C(=C/c2cccc(Cl)c2)CCCc2ccccc21
inactive: [1] 21.9% | [2] 13.8% | [3] 33.2% | [4] 11.3% | [5] 62.5% | [6] 44.4%
